Screening results: PubChem, several laboratories
Only some compounds are listed: those with a hit (about 3.3% of all), similar ones and a draw of the others.
PfM18AAP inh = PfM18AAP inhibitors, malaria aminopeptidase, primary screen, biochemical, QFRET, recombinant enzyme | H-Glu-NHMec fluorogenic cleavage | inhibition, % at 7.35 µM | actives 1.2% (n = 290,000);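 active = inhibition above the campaign mean inhibition over all tested compounds plus 3 SD, cut at about 28% in these data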;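 also: 0% = plate median of test compound wells and 100% = 2 mM ZnCl2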
PRMT1 inh = PRMT1 methyltransferase inhibitors, primary screen, biochemical, fluorescence polarization | Protein arginine N-methyltransferase 1 (Homo sapiens), Q99873 | recombinant PRMT1, activity-based probe fluorescence polarization | inhibition, % at 2.79 µM | actives 1.3% (n = 370,000) | AID 652257, 2013;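 active = inhibition above about 21% made by adding two undisclosed values, limit read from the data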
MBD2 inh = inhibitors of MBD2 binding to methylated DNA, primary screen, biochemical, TR-FRET, DNA-binding domain, human. inhibition, % at 4.4 µM. actives 0.31% (n = 370,000). MBD2 binding to methylated oligonucleotide; in the data active = inhibition above about 13%
Target sequence (Q9UBB5 whole entry, looked up, the tested form may be a part): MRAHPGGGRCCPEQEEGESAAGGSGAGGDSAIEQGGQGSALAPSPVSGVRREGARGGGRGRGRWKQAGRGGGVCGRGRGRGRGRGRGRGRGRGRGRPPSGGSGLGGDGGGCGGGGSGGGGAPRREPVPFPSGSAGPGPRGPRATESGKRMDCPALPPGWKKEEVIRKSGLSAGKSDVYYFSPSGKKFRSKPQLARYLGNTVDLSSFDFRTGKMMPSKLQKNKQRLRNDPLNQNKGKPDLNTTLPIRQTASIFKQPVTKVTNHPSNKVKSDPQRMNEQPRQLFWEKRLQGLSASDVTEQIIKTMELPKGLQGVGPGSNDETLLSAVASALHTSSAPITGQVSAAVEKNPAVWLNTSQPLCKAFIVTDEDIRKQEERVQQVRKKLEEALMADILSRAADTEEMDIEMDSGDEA
UHRF1 binding = UHRF1 methylated DNA binding inhibitors, primary screen, counter-screen for MBD2 inhibitor project, biochemical, TR-FRET, human UHRF1, single concentration. UHRF1 binding to methylated oligo. inhibition, % at 4.4 µM. E3 ubiquitin-protein ligase UHRF1 (Homo sapiens), Q96T88. AID 687016, 2013. actives 0.75% (n = 370,000); in the data active = inhibition above about 21%;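 also: UHRF1 SRA domain binding a hemimethylated CpG hairpin DNA probe; 0% = median of test compound wells and 100% = reference inhibitor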
PfGluPho inh = PfG6PD enzyme inhibitors, primary screen, biochemical, fluorescence intensity, uHTS; PfGluPho enzyme, NADPH resazurin-diaphorase fluorescence; inhibition, % at 20 µM; actives 0.78% (n = 350,000);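 active = inhibition reaching at least a set limit at 20 µM in the primary screen, cut at about 59% in these data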;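 also: 0% = DMSO wells with substrate and 100% = DMSO wells lacking glucose-6-phosphate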
* marks the source's active call; other numbers are inactive results.

Screening Cc1ccc(-c2ccccc2NC(=O)CS(=O)CC(=O)Nc2ccc(C)c(Cl)c2)o1 (stereo not drawn) returned PfM18AAP inh 11, PRMT1 inh 52*, MBD2 inh -14, UHRF1 binding -7 and PfGluPho inh -93.
`O=C(O)c1cccc(Nc2ncnc3c2cnn3-c2ccccc2)c1` gave PfM18AAP inh -2, PRMT1 inh 5, MBD2 inh -2, UHRF1 binding 0 and PfGluPho inh -13.
`Cc1oc(C)c2c(=O)ccc3c(c12)OC(N)=C(C#N)C3c1ccccc1` (stereo not drawn) gave PfM18AAP inh 22, PRMT1 inh 22*, MBD2 inh -1, UHRF1 binding 6 and PfGluPho inh 11.
COC(=O)CCC(=O)OC1(C)C(=O)C2=CN(CCCCO)C(c3ccc(OC)cc3)=CC2=C(Br)C1=O (stereo not drawn) was read as PfM18AAP inh 19.
For O=C1C=C(O)c2cccc(O)c2C1=O the results were PRMT1 inh 25*, MBD2 inh -9, UHRF1 binding 12 and PfGluPho inh 9.
CC1(C)CC(=O)C(C=Nc2cccnc2)=C(O)C1 was read as PfM18AAP inh 3, PRMT1 inh -5, MBD2 inh 1, UHRF1 binding -5 and PfGluPho inh -6.
For COC(=O)[C@]12C[C@H](CC(=O)NCc3ccc(C)o3)C(=O)N(Cc3ccc4c(c3)OCO4)C1=C[C@H](C(C)C)O[C@@H]2C1CC1 the results were PRMT1 inh 3, MBD2 inh 4 and UHRF1 binding 2.
`CCc1c(-c2ccc(OC)cc2)ncn1CCc1ccccc1OC` gave PRMT1 inh -1, MBD2 inh -2 and UHRF1 binding 0.
Screening CC(Sc1nc2cc([N+](=O)[O-])ccc2n1-c1ccc(F)cc1)C(=O)NCc1ccc2c(c1)OCO2 (stereo not drawn) returned PfM18AAP inh 12, PRMT1 inh 10, MBD2 inh 1, UHRF1 binding -1 and PfGluPho inh 57.
Screening COc1ccc2nc(NNC(=O)COc3ccccc3)sc2c1 returned PfM18AAP inh 38*, PRMT1 inh 0, MBD2 inh 5, UHRF1 binding -1 and PfGluPho inh 0.
For CC[n+]1c(C)n(-c2ccccc2)c2ccc(C(=O)OC)cc21 the results were PfM18AAP inh -6, PRMT1 inh -2, MBD2 inh 3, UHRF1 binding 4 and PfGluPho inh -4.
Screening COCCNC(=O)c1c[nH]c2cc(OC)c(OC)cc2c1=O returned PfM18AAP inh -10, PRMT1 inh 25*, MBD2 inh 2, UHRF1 binding 3 and PfGluPho inh -5.
Cc1cccc(-c2n[nH]c(=S)n2/N=C/c2ccc(C)o2)c1 was read as PfM18AAP inh 14, PRMT1 inh 22*, MBD2 inh -6, UHRF1 binding -2 and PfGluPho inh 47.
For COc1ccc(C(=O)CSc2nnc(-c3ccco3)n2C)cc1 the results were PfM18AAP inh -11, PRMT1 inh 24*, MBD2 inh -8, UHRF1 binding 4 and PfGluPho inh 4.
For CC(C)C[C@@H](CN1CCC[C@@H]1CN1C(=O)C(=O)NC[C@@H]1Cc1ccccc1)N1C[C@H](Cc2ccccc2)N(CC2CCCCC2)C(=O)C1=O the results were PRMT1 inh 1, MBD2 inh 4 and UHRF1 binding 54*.
COc1ccc(Oc2c(Br)cnn(Cc3cccc4ccccc34)c2=O)cc1 was read as PRMT1 inh 0, MBD2 inh -1 and UHRF1 binding 1.
For CCOc1ccc(/C=C2\SC(=S)N(CC(=O)N(CCO)C(C)(C)C)C2=O)cc1 the results were PfM18AAP inh -4, PRMT1 inh 0, MBD2 inh 4, UHRF1 binding 35* and PfGluPho inh 18.
C[C@H]1CN([C@@H](C)CO)C(=O)c2cccc(NC(=O)C3CC3)c2O[C@H]1CN(C)S(=O)(=O)c1cccs1 was read as PRMT1 inh -1, MBD2 inh 1, UHRF1 binding -5 and PfGluPho inh 0.
`CCc1ccccc1NC(=O)[C@@H]1CCCN1S(=O)(=O)c1cccc2cccnc12` gave PRMT1 inh 0, MBD2 inh -1 and UHRF1 binding -3.
N/C(=N\OC(=O)Cc1cccs1)c1ccccc1 was read as PfM18AAP inh -6, PRMT1 inh 2, MBD2 inh 9, UHRF1 binding 21* and PfGluPho inh 5.
For CC(C)=NN/C(N)=N/C(=S)Nc1ccc(C)cc1 the results were PfM18AAP inh 29*, PRMT1 inh 3, MBD2 inh 0, UHRF1 binding 2 and PfGluPho inh 0.
Screening O=S1(=O)C=CCN1Cc1cn(Cc2ccc(Cl)cc2)nn1 returned PRMT1 inh 4, MBD2 inh -1 and UHRF1 binding 2.
For CCOc1ccc(NC(=O)CSc2nnc(-c3n[nH]c4c3CCC4)n2N)cc1 the results were PRMT1 inh 2, MBD2 inh -4 and UHRF1 binding -3.
Screening Cc1ccc(S(=O)(=O)N=Nc2c(O)[nH]c3ccccc23)cc1C returned PfM18AAP inh 4, PRMT1 inh 3, MBD2 inh -3, UHRF1 binding -4 and PfGluPho inh -121.
O=C1CCS/C(=N\N=C\c2ccc(Cl)cc2Cl)N1 was read as PfM18AAP inh 24, PRMT1 inh 0, MBD2 inh -3, UHRF1 binding 3 and PfGluPho inh 1.
For COc1ccc(-c2nc3c4ccccc4ccn3c2CC2CCCCC2)cc1OC the results were PRMT1 inh -1, MBD2 inh 7 and UHRF1 binding 23*.
For COc1ccccc1Oc1ccc2c(c1)C(=O)N(c1cccc(O)c1)C2=O the results were PfM18AAP inh 31*, PRMT1 inh 0, MBD2 inh 0, UHRF1 binding 0 and PfGluPho inh 30.
`CCN(CC)CCNc1ncnc2c1sc1nc(N3CCOCC3)c3c(c12)CCCC3` gave PfM18AAP inh 9, PRMT1 inh 1, MBD2 inh 7, UHRF1 binding 15 and PfGluPho inh 30.
For CC(On1c(-c2ccccc2)nc2ccc(Cl)cc21)C(=O)O (stereo not drawn) the results were PfM18AAP inh 5, PRMT1 inh -1, MBD2 inh -2, UHRF1 binding 1 and PfGluPho inh -1.
`Cc1cc(NS(=O)(=O)c2ccc(NC(=O)CSc3nc4sc(C)c(C)c4c(=O)n3Cc3ccco3)cc2)nc(C)n1` gave PRMT1 inh 24*, MBD2 inh -6 and UHRF1 binding 0.
